# Measurements: the supplement of paper PMC9694430
# Tested on: LOC_OS02G17970-cb001
# Experiment: thermal shift delta Tm vs DMSO control; higher = stronger stabilization (binding)
# Conditions: 12.5 µM; protein concentration 2 µM
# Procedure, shortened: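 The melting temperature shift given here is a triplicate mean, measured against protein that received only DMSO. Melting temperatures came from Boltzmann fits of differential scanning fluorimetry data on E. coli-expressed, purified rice kinase domain constructs. Each 19.5 μl well contained 2 μM kinase, 100 mM potassium phosphate pH 7.5, 150 mM NaCl, 10% glycerol, 5 × SYPRO Orange and compound in DMSO. Plates were scanned from 25°C to 95°C at 0.05°C/s.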
row,SMILES,thermal shift delta Tm [°C]
1,COc1ccc(CC(=O)Nc2nc3c(s2)CCc2ccccc2-3)cc1OC,0.81
2,CNS(=O)(=O)Nc1nccc(Cc2c(C)c3ccc(Oc4ncccn4)cc3oc2=O)c1F,1.23
3,C[C@H](NC(=O)/C(C#N)=C/c1cccc(Br)n1)c1ccccc1,-2.09
4,COc1ccc(COc2cc3oc(=O)c4cc(C(C)O)ccc4c3cc2OC)cc1 (configuration not stated) [Palomid 529 (P529)],0.5
5,CC(C)(C)Cn1c(N)nc2ccc(-c3[nH]c(C(C)(C)C)nc3-c3ccc(F)cc3)nc21,-0.24
6,COc1ccccc1-c1cc(Nc2cccc(CS(N)(=O)=O)c2)ncn1,1.02
7,Cn1cnc(N)c2ncnc1-2 [3-Methyladenine (3-MA)],0.34
8,C=CC(=O)N[C@H]1CCOC[C@H]1Nc1ncc2cc(-c3c(Cl)c(OC)cc(OC)c3Cl)ccc2n1,-0.41
9,CCS(=O)(=O)Nc1ccc2c(c1)/C(=C(/Nc1ccc(CN3CCCCC3)cc1)c1ccccc1)C(=O)N2 [Hesperadin],0.3
10,Cc1cc(Nc2cc(N3CCN(C)CC3)nc(/C=C/c3ccccc3)n2)n[nH]1 [ENMD-2076 L-(+)-Tartaric acid],0.95
11,Cc1ccc(F)c(NC(=O)Nc2ccc(-c3cccc4[nH]nc(N)c34)cc2)c1 [Linifanib (ABT-869)],0.94
12,CO[C@H]1C[C@@H]2CC[C@@H](C)[C@@](O)(O2)C(=O)C(=O)N2CCCC[C@H]2C(=O)O[C@H]([C@H](C)C[C@@H]2CC[C@@H](OCCO)[C@H](OC)C2)CC(=O)[C@H](C)/C=C(\C)[C@@H](O)[C@@H](OC)C(=O)[C@H](C)C[C@H](C)/C=C/C=C/C=C/1C [Everolimus (RAD001)],0.76
